# Records with an inconclusive call do not appear. Entries that show only a call come without a potency. Activity calls are given as the source filed them. Calls come from the whole dose curve; as a rule, active = well fitted inhibition curve with a large enough effect; inconclusive = small, poorly fitted or top-dose-only effect; inactive = flat fitted curve, though single readings scatter.
# System: CP268
# Test: qHTS profiling for inhibitors of Plasmodium falciparum proliferation (AID 504749); note: nearly all actives have a fitted effect of over 60% in size
# Settings: P. falciparum in erythrocytes, SYBR Green DNA, 72 h; series mostly up to 28.7 µM
# How it was run: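 Readout was DNA-dye fluorescence from lysed cultures, ex 485/em 535 nm. Parasitized red cells had grown 72 h with compound; data scaled between 0.29 uM artemisinin and DMSO wells and corrected using vehicle-only plates.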
row,Compound,Potency
1,NC(=O)NNc1ccccc1,inactive
2,O=C(O)[C@@H]1CSCN1,inactive
3,COc1ccc2c(c1)C(=O)N(CCc1ccc(S(=O)(=O)NC(=O)NC3CCCCC3)cc1)C(=O)C2(C)C,inactive
4,CCCc1c(OCCCCc2nn[nH]n2)ccc(C(C)=O)c1O,inactive
5,COc1ccc2[nH]c(S(=O)Cc3ncc(C)c(OC)c3C)nc2n1 (stereo not drawn),inactive
6,CCn1cc(C(=O)O)c(=O)c2cnc(N3CCNCC3)nc21,inactive
7,O=C(O)COc1nn(Cc2ccccc2)c2ccccc12,inactive
8,O=C1O[C@H]([C@@H](O)CO)C(O)=C1O,inactive
9,O=S(=O)(O)c1cc(I)c(O)c2ncccc12,inactive
10,CC1=C(CC(=O)O)c2cc(F)ccc2/C1=C\c1ccc(S(C)=O)cc1 (stereo not drawn),inactive
11,CCOC(=O)c1ccc(O)cc1,inactive
12,O=C(O)c1ccccn1,inactive
13,Cc1cc(O)cc2c1O[C@](C)(CCC[C@H](C)CCC[C@H](C)CCCC(C)C)CC2,inactive
14,NCC(=O)CCC(=O)O,inactive
15,CC(C)(C)C(=O)NCCCC(=O)O,inactive
16,COc1cc2[nH]c(=O)[nH]c(=O)c2cc1OC,inactive
17,CCC(=O)Nc1ccc(O)cc1,inactive
18,COc1ccc(Cl)cc1C(=O)NCCc1ccc(S(=O)(=O)NC(=O)NC2CCCCC2)cc1,inactive
19,O=C1NC(=O)[C@@]2(CCOc3ccc(F)cc32)N1,inactive
20,O=Cc1ccccc1C=O,inactive
21,CC(O)CN(CCN(CC(C)O)CC(C)O)CC(C)O (stereo not drawn),inactive
22,Cc1ccc(C(C)C)cc2c(C)ccc1-2,inactive
23,Nc1nc2c(ncn2CCC(CO)CO)c(=O)[nH]1,inactive
